# Where “and” joins values, the source holds several entries; their conditions need not be identical. Equal values may be shown once. Among all 310,000 compounds or so, about 17,000 (5.5%) were called active. Entries that show only a call come without a potency. Inconclusive results (about 11%) are left out. Calls follow the shape of the dose curve; as a rule, active = well fitted inhibition curve with a large enough effect; inconclusive = small, poorly fitted or top-dose-only effect, or effect the other way; inactive = no such curve, though single readings can be large or run the other way. The full list was thinned out, with actives kept by preference. The source holds several records for some structures; these can differ, active in one and inactive in another.
# Target: Nuclear receptor ROR-gamma (Mus musculus) (UniProt P51450)
# Experiment: qHTS for inhibitors of ROR gamma transcriptional activity; also: nearly all actives have a fitted effect of over 60% in size
# Settings: Drosophila S2 Gal4-RORgamma UAS-luciferase reporter, 20 h; series mostly up to 53.6 µM
# Method in brief: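 Drosophila Schneider cells stably carrying a metallothionein-driven Gal4 DBD–ROR gamma fusion and a UAS-Photinus luciferase reporter were exposed to compound for 1 hr, then induced with copper sulfate (700 uM final) for 20 hr at ambient temperature before luminescence reading.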
# Potency is read from the fitted curve at half-maximal effect.
# Sequence of Nuclear receptor ROR-gamma (Mus musculus) (P51450 whole entry, looked up): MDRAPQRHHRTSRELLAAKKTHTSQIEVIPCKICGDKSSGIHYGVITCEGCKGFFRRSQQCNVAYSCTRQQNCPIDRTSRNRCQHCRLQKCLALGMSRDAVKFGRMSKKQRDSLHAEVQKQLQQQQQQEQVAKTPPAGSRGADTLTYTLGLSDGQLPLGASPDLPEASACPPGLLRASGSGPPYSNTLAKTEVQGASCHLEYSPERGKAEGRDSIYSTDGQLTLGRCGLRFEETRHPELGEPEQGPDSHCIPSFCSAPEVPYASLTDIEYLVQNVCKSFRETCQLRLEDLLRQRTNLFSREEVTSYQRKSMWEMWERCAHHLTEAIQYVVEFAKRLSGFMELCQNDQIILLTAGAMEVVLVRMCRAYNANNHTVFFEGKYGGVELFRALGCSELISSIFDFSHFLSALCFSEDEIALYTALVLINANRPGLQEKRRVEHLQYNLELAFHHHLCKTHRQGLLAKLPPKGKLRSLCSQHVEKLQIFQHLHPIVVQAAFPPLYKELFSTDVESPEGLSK
Structure (SMILES),Potency,"activity change, negative = inhibition"
CC(=O)Nc1cccc(OCC(=O)/C=C2\N(C)c3ccccc3C2(C)C)c1,7.08 µM (active),
Cc1cccc(NC(=O)/C(=C\c2ccco2)NC(=O)c2ccccc2)c1,inactive,
COC(=O)C1=C(C)N(C)C(=S)NC1c1cc(OC)ccc1OC (stereo not drawn),15.8 µM (active),
CCn1c(/C=C/c2ccc([N+](=O)[O-])o2)nc2ccccc2c1=O,7.94 µM (active),
CC(=O)Nc1c2c(nn1-c1ccc(C)cc1C)CS(=O)C2 (stereo not drawn),inactive,
Clc1cccc(N=C2NN=C(c3ccc4c(c3)OCCO4)CS2)c1,inactive,
COc1cc(NC(=O)c2ccccc2)c(OC)cc1NC(=O)Cc1ccccc1,inactive,
CC1(C)Cc2ccccc2-c2[nH]c(=S)[nH]c(=O)c21,17.8 µM (active),
NC(=O)c1oc2ccccc2c1NC(=O)Cc1ccccc1,,-17.9% [at 1.91 µM] (inactive)
O=C(CCc1nnc2ccc(NCCCN3CCCC3=O)nn12)NCc1ccccc1Cl,inactive,
COc1cc(OC)cc(C(=O)Nc2ccc(-c3nc4ccccc4o3)c(O)c2)c1,11.2 µM (active),
COc1ccc(/C=N/Nc2cc(N3CCOCC3)nc(C)n2)c(OC)c1,inactive,
O=C(Cc1c(Cl)cccc1Cl)NC1CC1,inactive,
CC(=O)c1ccc(NC(=O)CCNS(=O)(=O)c2cc(Br)cnc2N)cc1,inactive,
CN(C)CCCNC(=S)N1CCN(c2nc(-c3ccccc3)cs2)CC1,inactive,
COc1ccc2[nH]c(=O)c(C3c4cc(OC)c(OC)cc4CCN3C(=O)c3ccco3)cc2c1 (stereo not drawn),inactive,
CC(C)C[C@H](NC(=O)N1CC(=O)Nc2ccccc21)C(=O)N[C@H](Cc1ccccc1)C(=O)O,inactive,
CCn1c(C(C)C)n[nH]c1=S,inactive,
CCCCC[C@H]1CN(C2CCCCC2)C(=O)[C@@H]1CC(=O)NCc1ccc(OC)cc1,inactive,
CC1CCC(NS(=O)(=O)c2ccc3c(c2)CC(=O)N3)CC1 (stereo not drawn),inactive,
S=c1[nH]nc(-c2cc(-c3ccccc3)n[nH]2)n1/N=C/c1c2ccccc2cc2ccccc12,7.94 µM (active),
CCOC(=O)c1ccc(NC(=O)c2nc[nH]c2C(=O)NCc2ccccc2)cc1,3.55 µM (active),
CC(C)Oc1ccc(CCc2n[nH]c(=S)n2Cc2ccccc2)cc1,3.16 µM (active),
COc1ccccc1/C=C/C=N/NC(=O)CN1CCN(Cc2ccccc2)CC1,inactive,
O=C(CCSc1ccccc1)NCCSc1ccccn1,inactive,
CCCCc1nc2cc(C(=O)N3CCCCC3CCO)ccc2o1 (stereo not drawn),inactive,

Structure (SMILES),Potency,"activity change, negative = inhibition"
O=C(NCc1ccncc1)NC12CC3CC(CC(C3)C1)C2,inactive,
CCOc1ccc(Nc2nc(Cc3nnc(SCC(=O)NC4CCCC4)n3C)cs2)cc1,inactive,
CN(C)c1ccc(CNC(=O)CN2C(=O)COc3ccc(S(=O)(=O)N4CCCC4)cc32)cc1,inactive,
CCNC(=O)CC1C(=O)N(c2ccc(OC)cc2)C(=O)N1CCOC (stereo not drawn),inactive,
CC(C(=O)NC1CCCCC1)N1C(=O)c2cccc3cccc1c23 (stereo not drawn),inactive,
Cc1cc(=O)oc2c(C)c(OC(C)C(=O)NC3CCN(Cc4ccccc4)CC3)ccc12 (stereo not drawn),inactive,
CCOC(=O)c1cc(S(=O)(=O)NCCc2ccc(OC)c(OC)c2)cn1C,inactive,
Cc1nonc1NC(=O)c1ccccc1Br,inactive,
COc1ccc(S(=O)(=O)NNC(=O)Nc2ccc(C)cc2)c(OC)c1,inactive,
COc1ccc(OCC(=O)NNC(=O)c2ccc(-c3ccccc3)cc2)cc1,inactive,
O=C(c1cnn(-c2ccc(Cl)cc2)c1)c1ccccc1O,inactive,
C=C(C)COc1ccc(-c2nc(N)ncc2-c2ccccc2OC)c(O)c1,inactive,
COc1ccc(-n2nnnc2SCC(=O)Nc2ccccc2)cc1,inactive,
C=CCOc1cccc(C2NC(=O)c3ccccc3O2)c1 (stereo not drawn),inactive,
Cc1cnc(NC(=O)c2ccc(Cl)nc2)s1,15.8 µM (active),
O=C1/C(=C/c2ccc3c(c2)OCO3)CCC/C1=C\c1ccc2c(c1)OCO2,11.2 µM (active),
CCN(CC)CCCNC(=O)c1c(O)c2cc(F)cc3c2n(c1=O)C(C)CC3 (stereo not drawn),inactive,
Cc1ccc(-c2ccc(/C=C(\C#N)C(N)=S)o2)c([N+](=O)[O-])c1,11.2 µM (active),
CC(NCC(=O)Nc1cc(Cl)cc(Cl)c1)c1ccccc1 (stereo not drawn),inactive,
CSc1cccc(NC(=S)N(Cc2ccccc2)Cc2ccccn2)c1,6.31 µM (active),
COc1cc(/C=N/O)ccc1OCc1ccc([N+](=O)[O-])cc1,inactive,
O=C(c1cc(COc2ccc(F)c(F)c2)on1)N1CCOCC1,inactive,
CSc1nc2sc3c(c2c(=O)[nH]1)CCc1ccccc1-3,inactive,
O=C(C1CC1)N1N=C(c2ccc(Br)cc2)CC1(O)C(F)(F)F (stereo not drawn),inactive,
COCCN1CCn2c(nc3cc(NS(C)(=O)=O)ccc32)C1,inactive,
Cc1cc(C)cc(N(CCC#N)C(=O)CN2C(=O)NC3(CCCC3)C2=O)c1,inactive,

Structure (SMILES),Potency,"activity change, negative = inhibition"
O=C(CSCc1ccccc1Cl)NNC(=O)c1ccccc1,inactive,
COc1cc(-c2c(-c3ccc4c(c3)OCO4)noc2C)ccc1F,inactive,
COc1ccccc1-n1nnnc1S(=O)(=O)Cc1ccc(Cl)cc1,11.2 µM (active),
Cc1nc(-c2ccc(Cl)cc2)sc1C(=O)NN,inactive,
Cc1cc(C)c(OCC(=O)N/N=C/c2ccco2)c(C)c1,inactive,
CCC1CCCCN1C(=S)Nc1ccc(S(=O)(=O)Nc2ncccn2)cc1 (stereo not drawn),inactive,
CCn1c(Cc2ccc(OC)cc2)nnc1SCC(=O)Nc1ccc(N2CCOCC2)cc1,inactive,
O=c1[nH]n(-c2cccc(Cl)c2)c2ncccc12,inactive,
COc1cc(/C=N/NC(=S)Nc2cccnc2)cc(OC)c1O,6.31 µM (active),
Cc1ccc2nc(SCC(=O)NC3CCCC3)[nH]c2c1,inactive,
CC(=O)Nc1ccc(-c2csc(NC(=O)Nc3ccccc3)n2)cc1,inactive,
CN1C(=O)[C@H]2[C@@H](C3CC3)N3C(=O)CN(Cc4ccccc4)C(=O)[C@@]3(C)[C@H]2C1=O,inactive,
Cn1nnc(NC(=S)NC(=O)c2ccccc2)n1,3.55 µM (active),
O=c1[nH]c(-c2cccs2)nc2ccccc12,inactive,
Cc1ccc(NC(=O)c2cc(-c3ccccc3O)n[nH]2)cc1C,inactive,
O=S(=O)(NC1CC1)c1ccc(Cl)cc1,,30.8% [at 1.91 µM] (inactive)
C=CCc1ccccc1OCC(=O)N/N=C/c1ccccc1OCC,inactive,
COc1ccc(N(CC(=O)N2CCOCC2)S(=O)(=O)c2ccccc2)cc1Cl,inactive,
COc1cc(C(=O)NCc2ccncc2)cc(Br)c1OCc1ccccc1,inactive,
COC(=O)c1ccc(CNC(=O)c2ccc3oc(C(C)C)nc3c2)cc1,inactive,
COC(=O)Cn1cnc2scc(-c3ccc(C)c(C)c3)c2c1=O,inactive,
CCN1C(=S)N[C@@H](CCc2ccccc2)[C@H](C(=O)OC)[C@H]1C,inactive and 2.24 µM (active),
O=C(/C=C\NCC(=O)c1ccccc1)c1ccccc1,inactive,
COc1cccc(NC(=O)N2CCC(NC(=O)C(Cc3cccc(C)c3)NC(C)=O)CC2)c1 (stereo not drawn),inactive,
COc1ccc(CC(=O)N/N=C(\C)c2ccccn2)cc1,7.08 µM (active),
COc1ccccc1OC(C)C(=O)Nc1ccc(S(=O)(=O)Nc2nccs2)cc1 (stereo not drawn),inactive,

Structure (SMILES),Potency,"activity change, negative = inhibition"
Cn1cnc2c1c(=O)n(Cc1ccccc1C#N)c(=O)n2C,inactive,
Cc1cc2oc(=O)cc(CN(C)Cc3ccc(OC(F)F)cc3)c2cc1Cl,inactive,
CC(=O)Nc1ccc(NC(=O)COc2ccc(-c3ccccc3)cc2)cc1,inactive,
Cc1ccccc1NC(=O)CSc1ccc2nnc(-c3ccccn3)n2n1,inactive,
COc1cccc(OC)c1C(=O)Nc1c(C(=O)N2CCN(c3ccccn3)CC2)oc2ccccc12,inactive,
Cc1sc2ncn(CC(=O)NCCCC(=O)N3CCN(c4ccccc4F)CC3)c(=O)c2c1C,inactive,
O=C(Nc1ccncc1)Nc1ccc(F)cc1,inactive,
CCn1c(=O)cc(OCC(=O)NCCCN2CCN(c3cccc(Cl)c3)CC2)c2ccccc21,inactive,
CCN(CC(=O)NCCCN1CCOCC1)S(=O)(=O)c1cc(Cl)ccc1Cl,inactive,
COc1ccc(NC(=O)/C(Cl)=C(/Cl)S(=O)Cc2ccc(C)cc2)cn1 (stereo not drawn),inactive,
CC(C)c1ccc(/C=C2\NC(=O)NC2=O)cc1,inactive,
COc1ccc(C(=O)NC(=S)Nc2ccc(N3CCCC3)cc2)cc1OC,0.447 µM (active),
O=C(CCc1ccccc1F)N1CCN(c2ccccc2)CC1,inactive,
COc1ccc(C(=O)NC2CCN(C(=S)NCCc3ccccc3)CC2)cc1,inactive,
Cc1nc(COc2cc3oc(=O)cc(C)c3cc2Cl)cs1,inactive,
O=C1NC(=O)C(c2ccc(Cl)cc2)N1 (stereo not drawn),inactive,
CC1(C)C(c2cccs2)=[N+]([O-])C2(CCCCC2=O)N1O (stereo not drawn),inactive,
COc1ccccc1CNc1nc(-c2c(C)noc2C)nc2ccccc12,inactive,
C=CCn1c(CNS(=O)(=O)c2ccc(Br)cc2)nnc1SC,inactive,
CCOC(=O)[C@@H]1[C@H]2COc3cc(OC)ccc3[C@H]2N2C(=O)N(c3ccc(F)cc3)C(=O)[C@]12C,inactive,
Oc1ccc(Br)cc1/C=N/Nc1ccccn1,5.62 µM (active),
COc1ccc(C2(C)NC(=O)N(CC(=O)c3ccc4c(c3)OCO4)C2=O)cc1 (stereo not drawn),inactive,
COc1cc(C(=O)Nc2cc(C(F)(F)F)ccc2N2CCOCC2)ccc1O,inactive,
CCOC(=O)C1CCN(C(=O)COc2cccc3ccccc23)CC1,inactive,
Cc1cc(-c2cccs2)nc(-n2cccc2)n1,inactive,

# — PubChem BioAssay AID2551 (National Center for Advancing Translational Sciences (NCATS), 2010)
